Measured values from PubChem BioAssay (NCI).
Compounds without any hit were thinned out: in the full panel of roughly 83,000, 20% have a hit.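 Growth was measured after 48 h exposure to one concentration of compound in 96-well plates. Values under 10 count as active.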 Values without a mark were called inactive. Activity calls are given as the source filed them.

system: PC-3 prostate; assay: NCI-60 one-dose screen, 48 h (100 = growth as untreated, 0 = no growth, -100 = all killed); settings: 10 µM unless noted

Row | Structure (SMILES) | growth
1 | C=C1C(=O)O[C@H]2[C@H]1CC/C(COC(=O)NCCc1cccc(OC)c1)=C\CC[C@@]1(C)O[C@@H]21 | 50.5%
2 | COc1ccccc1OCC(=O)Nc1sc2c(c1C(N)=O)CCC2 | 88.1%
3 | CCc1c(C(=O)Nc2ccc3ccccc3c2)[nH]c(C)c1C(C)=O | 74%
4 | CCC(=O)Oc1ccc2c(c1)CC[C@@H]1[C@@H]2CC[C@]2(C)C[C@H](OC(=O)CC)C[C@@H]12 | 63.1%
5 | COC(=O)CCCCN=Cc1c(O)c(O)c(C(C)C)c2cc(C)c(-c3c(C)cc4c(C(C)C)c(O)c(O)c(C=NCCCCC(=O)OC)c4c3O)c(O)c12 | 12.1%
6 | COc1ccc2c(c1)C(C)Cc1c(N(C)C)ncnc1N2C (stereo not drawn) | 26.4%
7 | Cc1ccc(S(=O)(=O)OCC(=O)Nc2ccc(C(=O)O)c(O)c2)cc1 | 91.3%
8 | O=C(O)c1ccc(-n2cc(CNc3ccc(C(F)(F)F)cc3)c(-c3ccccc3)n2)cc1 | 79.7%
9 | Cc1cc(C(=O)CSc2nc3ccccc3c(=O)[nH]2)c(C)n1C | 83.9%
10 | CC/C=C\C[C@H](O)C/C=C1/C(=O)C(Cl)=C[C@@H]1C/C=C\CCCC(=O)OC | -33.9% (active)
11 | CCSc1nnc(Nc2ccc(C(C)C)cc2)s1 | 109%
12 | Cc1ccc2nc(-c3c(N)n[nH]c3CCCO)[nH]c(=O)c2c1 | 92.3%
13 | COc1cc(C(=O)N2CCN(C(=O)c3ccco3)CC2)c(N)cc1OCc1ccccc1 | 98.5%
14 | O=C(Nc1cccc(Cl)c1)c1cc([N+](=O)[O-])ccc1O | 35.4%
15 | O=C(CNC(=O)c1cccc2ccccc12)Nc1ccccc1Oc1ccccc1 | 2.31% (active)
16 | Nc1cccc2c1CN(C1CCC(=O)NC1=O)C2=O (stereo not drawn) | 91%
17 | Nc1ccc(S(=O)(=O)c2ccc(Cl)cc2)cc1 | 89.7%
18 | CNC(=O)c1cc(Oc2ccc3c(c2)sc2nc(-c4ccc(Cl)cc4)cn23)ccn1 | 78.8%
19 | Cc1cc(C)c2c(=O)[nH]c(SCC(=O)Nc3cccc(S(=O)(=O)N(C)C)c3)nc2n1 | 95.4%
20 | CSc1ccccc1C#C/C=C\C#Cc1ccccc1N1CCCC1=O | 46.2%

Row | Structure (SMILES) | growth
21 | O=S(=O)(NCCCNc1cc(-c2cn(-c3ccccc3)nc2-c2cccc(O)c2)ccn1)c1ccc(Cl)cc1 | 1.79% (active)
22 | CC(=O)Oc1cccc(OC(C)=O)c1OC(C)=O | 89.6%
23 | C=C1C(=O)O[C@H]2[C@H]1CC/C(COC(=O)NCCc1ccc(Br)cc1)=C\CC[C@@]1(C)O[C@@H]21 | 36.4%
24 | O=S=Nc1ccc([N+](=O)[O-])cc1 | 96.8%
25 | COc1ccc(N=C2NN=C(c3ccc(F)cc3)CS2)cc1OC | 93.2%
26 | NC(C(=O)O)C(O)c1ccc(OCc2ccccc2)c(OCc2ccccc2)c1 (stereo not drawn) | 89.1%
27 | CC/C=C\C[C@H]1C/C=C2/C(=O)C(Cl)=C[C@@H]2C/C=C\CCCC(=O)O1 | -69.9% (active)
28 | Cc1sc2nc(CSc3nnc(-c4ccco4)o3)[nH]c(=O)c2c1C | 102%
29 | O=S(=O)(NCCCNc1cc(-c2cn(-c3ccccc3)nc2-c2cccc(O)c2)ccn1)c1cccc2ccccc12 | 18.5%
30 | CN(C)c1nc(N)c(N=O)c(N)n1 | 99.4%
31 | O=C1NC(Cc2c[nH]c3ccccc23)C(=O)N1Cc1ccc(Cl)cc1 (stereo not drawn) | 90.5%
32 | COC(=O)c1ccc(C)cc1 | 97.5%
33 | COC(=O)CCCCCN=Cc1c(O)c(O)c(C(C)C)c2cc(C)c(-c3c(C)cc4c(C(C)C)c(O)c(O)c(C=NCCCCCC(=O)OC)c4c3O)c(O)c12 | 14%
34 | O=S(=O)(NCCCNc1nccc(-c2c(-c3ccc(F)c(O)c3)nc3sccn23)n1)c1ccc(Cl)cc1 | 58.7%
35 | COc1ncc(-c2ccc3ncnc(Nc4cccc(Cl)c4)c3c2)cc1N(S(C)(=O)=O)S(C)(=O)=O | 52.1%
36 | CC(Br)C(O)c1cc2c(cc1Br)OCO2 (stereo not drawn) | 98.6%
37 | O=S(=O)(NCCCNc1cc(-c2cn(-c3ccccc3)nc2-c2cccc(O)c2)ccn1)c1ccc(Br)cc1 | 4.26% (active)
38 | COc1ccc2c(c1)NC(=O)CN2c1nc(C)nc2ccccc12 | 15.1%
39 | NC(=O)c1c(NC(=O)c2ccc3c(c2)OCO3)sc2c1CCC(=O)C2 | 3.13% (active)

system: SK-MEL-5 melanoma; assay: as above; settings: 10 µM unless noted

Row | Structure (SMILES) | growth
40 | C=C1C(=O)O[C@H]2[C@H]1CC/C(COC(=O)NCCc1cccc(OC)c1)=C\CC[C@@]1(C)O[C@@H]21 | 87.6%
41 | COc1ccccc1OCC(=O)Nc1sc2c(c1C(N)=O)CCC2 | 70%
42 | CCc1c(C(=O)Nc2ccc3ccccc3c2)[nH]c(C)c1C(C)=O | 77.4%
43 | CCC(=O)Oc1ccc2c(c1)CC[C@@H]1[C@@H]2CC[C@]2(C)C[C@H](OC(=O)CC)C[C@@H]12 | 60.4%
44 | COC(=O)CCCCN=Cc1c(O)c(O)c(C(C)C)c2cc(C)c(-c3c(C)cc4c(C(C)C)c(O)c(O)c(C=NCCCCC(=O)OC)c4c3O)c(O)c12 | 28.6%
45 | COc1ccc2c(c1)C(C)Cc1c(N(C)C)ncnc1N2C (stereo not drawn) | 19.4%
46 | Cc1ccc(S(=O)(=O)OCC(=O)Nc2ccc(C(=O)O)c(O)c2)cc1 | 96.3%
47 | O=C(O)c1ccc(-n2cc(CNc3ccc(C(F)(F)F)cc3)c(-c3ccccc3)n2)cc1 | 91.5%
48 | Cc1cc(C(=O)CSc2nc3ccccc3c(=O)[nH]2)c(C)n1C | 98.4%
49 | CC/C=C\C[C@H](O)C/C=C1/C(=O)C(Cl)=C[C@@H]1C/C=C\CCCC(=O)OC | -77.7% (active)
50 | CCSc1nnc(Nc2ccc(C(C)C)cc2)s1 | 78.9%
51 | Cc1ccc2nc(-c3c(N)n[nH]c3CCCO)[nH]c(=O)c2c1 | 105%
52 | COc1cc(C(=O)N2CCN(C(=O)c3ccco3)CC2)c(N)cc1OCc1ccccc1 | 94.9%
53 | O=C(Nc1cccc(Cl)c1)c1cc([N+](=O)[O-])ccc1O | 16.7%
54 | O=C(CNC(=O)c1cccc2ccccc12)Nc1ccccc1Oc1ccccc1 | -33.1% (active)
55 | Nc1cccc2c1CN(C1CCC(=O)NC1=O)C2=O (stereo not drawn) | 103%
56 | Nc1ccc(S(=O)(=O)c2ccc(Cl)cc2)cc1 | 95.2%
57 | CNC(=O)c1cc(Oc2ccc3c(c2)sc2nc(-c4ccc(Cl)cc4)cn23)ccn1 | 87.4%
58 | Cc1cc(C)c2c(=O)[nH]c(SCC(=O)Nc3cccc(S(=O)(=O)N(C)C)c3)nc2n1 | 113%
59 | CSc1ccccc1C#C/C=C\C#Cc1ccccc1N1CCCC1=O | 22.2%

Row | Structure (SMILES) | growth
60 | O=S(=O)(NCCCNc1cc(-c2cn(-c3ccccc3)nc2-c2cccc(O)c2)ccn1)c1ccc(Cl)cc1 | -19.5% (active)
61 | CC(=O)Oc1cccc(OC(C)=O)c1OC(C)=O | 93.8%
62 | C=C1C(=O)O[C@H]2[C@H]1CC/C(COC(=O)NCCc1ccc(Br)cc1)=C\CC[C@@]1(C)O[C@@H]21 | 64%
63 | O=S=Nc1ccc([N+](=O)[O-])cc1 | 101%
64 | COc1ccc(N=C2NN=C(c3ccc(F)cc3)CS2)cc1OC | 86.8%
65 | NC(C(=O)O)C(O)c1ccc(OCc2ccccc2)c(OCc2ccccc2)c1 (stereo not drawn) | 103%
66 | CC/C=C\C[C@H]1C/C=C2/C(=O)C(Cl)=C[C@@H]2C/C=C\CCCC(=O)O1 | -62.6% (active)
67 | Cc1sc2nc(CSc3nnc(-c4ccco4)o3)[nH]c(=O)c2c1C | 97.5%
68 | O=S(=O)(NCCCNc1cc(-c2cn(-c3ccccc3)nc2-c2cccc(O)c2)ccn1)c1cccc2ccccc12 | 14.2%
69 | CN(C)c1nc(N)c(N=O)c(N)n1 | 110%
70 | O=C1NC(Cc2c[nH]c3ccccc23)C(=O)N1Cc1ccc(Cl)cc1 (stereo not drawn) | 95%
71 | COC(=O)c1ccc(C)cc1 | 103%
72 | COC(=O)CCCCCN=Cc1c(O)c(O)c(C(C)C)c2cc(C)c(-c3c(C)cc4c(C(C)C)c(O)c(O)c(C=NCCCCCC(=O)OC)c4c3O)c(O)c12 | 32.3%
73 | O=S(=O)(NCCCNc1nccc(-c2c(-c3ccc(F)c(O)c3)nc3sccn23)n1)c1ccc(Cl)cc1 | 47.2%
74 | COc1ncc(-c2ccc3ncnc(Nc4cccc(Cl)c4)c3c2)cc1N(S(C)(=O)=O)S(C)(=O)=O | 73.6%
75 | CC(Br)C(O)c1cc2c(cc1Br)OCO2 (stereo not drawn) | 102%
76 | O=S(=O)(NCCCNc1cc(-c2cn(-c3ccccc3)nc2-c2cccc(O)c2)ccn1)c1ccc(Br)cc1 | -56.3% (active)
77 | COc1ccc2c(c1)NC(=O)CN2c1nc(C)nc2ccccc12 | -34.8% (active)
78 | NC(=O)c1c(NC(=O)c2ccc3c(c2)OCO3)sc2c1CCC(=O)C2 | -94.2% (active)
